Six compounds from ChEMBL document CHEMBL1961873, “Compounds: GSK PKIS; Assays: Nanosyn kinase panel” (2012) can be followed below.

Assay [1] concerns the target T1, Serine/threonine-protein kinase Nek9 (Homo sapiens) (UniProt Q8TD19).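 Also: each value is a mean percent inhibition of NEK9.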
T1 sequence (whole entry): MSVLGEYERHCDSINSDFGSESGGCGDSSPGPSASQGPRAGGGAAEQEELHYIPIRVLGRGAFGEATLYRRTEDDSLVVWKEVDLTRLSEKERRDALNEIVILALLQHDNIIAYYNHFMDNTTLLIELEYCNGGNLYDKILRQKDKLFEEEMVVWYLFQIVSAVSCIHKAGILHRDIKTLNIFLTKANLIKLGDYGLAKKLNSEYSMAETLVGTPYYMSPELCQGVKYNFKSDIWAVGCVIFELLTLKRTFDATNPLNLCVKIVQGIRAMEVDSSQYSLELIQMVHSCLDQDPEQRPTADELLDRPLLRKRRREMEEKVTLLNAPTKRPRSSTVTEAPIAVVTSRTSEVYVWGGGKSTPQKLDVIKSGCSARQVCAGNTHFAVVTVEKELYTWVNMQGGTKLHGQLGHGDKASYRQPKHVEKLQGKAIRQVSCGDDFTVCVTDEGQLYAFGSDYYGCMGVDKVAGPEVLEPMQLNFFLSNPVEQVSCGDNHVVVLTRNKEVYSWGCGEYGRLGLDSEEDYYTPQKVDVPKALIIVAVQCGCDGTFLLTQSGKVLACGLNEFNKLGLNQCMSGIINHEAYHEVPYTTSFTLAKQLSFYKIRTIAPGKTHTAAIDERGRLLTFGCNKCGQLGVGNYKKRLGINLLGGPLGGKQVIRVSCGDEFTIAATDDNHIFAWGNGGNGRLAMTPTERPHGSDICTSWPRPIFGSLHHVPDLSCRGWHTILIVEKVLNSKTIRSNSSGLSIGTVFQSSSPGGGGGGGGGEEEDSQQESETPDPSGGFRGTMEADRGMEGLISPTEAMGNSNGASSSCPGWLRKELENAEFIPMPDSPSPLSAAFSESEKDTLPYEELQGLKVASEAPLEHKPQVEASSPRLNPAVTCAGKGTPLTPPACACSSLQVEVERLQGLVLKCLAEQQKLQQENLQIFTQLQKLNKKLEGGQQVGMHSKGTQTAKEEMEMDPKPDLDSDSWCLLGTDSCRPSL
To be noted: at 1 µM.

Assay [2] has as its target Serine/threonine-protein kinase PLK1 (Homo sapiens) (UniProt P53350). To be noted: at 0.1 µM.
For assay [3] the target is unchanged. Conditions: at 1 µM.
The target of assay [4] is T2, Dual specificity protein kinase TTK (Homo sapiens) (UniProt P33981).
T2 sequence (whole entry): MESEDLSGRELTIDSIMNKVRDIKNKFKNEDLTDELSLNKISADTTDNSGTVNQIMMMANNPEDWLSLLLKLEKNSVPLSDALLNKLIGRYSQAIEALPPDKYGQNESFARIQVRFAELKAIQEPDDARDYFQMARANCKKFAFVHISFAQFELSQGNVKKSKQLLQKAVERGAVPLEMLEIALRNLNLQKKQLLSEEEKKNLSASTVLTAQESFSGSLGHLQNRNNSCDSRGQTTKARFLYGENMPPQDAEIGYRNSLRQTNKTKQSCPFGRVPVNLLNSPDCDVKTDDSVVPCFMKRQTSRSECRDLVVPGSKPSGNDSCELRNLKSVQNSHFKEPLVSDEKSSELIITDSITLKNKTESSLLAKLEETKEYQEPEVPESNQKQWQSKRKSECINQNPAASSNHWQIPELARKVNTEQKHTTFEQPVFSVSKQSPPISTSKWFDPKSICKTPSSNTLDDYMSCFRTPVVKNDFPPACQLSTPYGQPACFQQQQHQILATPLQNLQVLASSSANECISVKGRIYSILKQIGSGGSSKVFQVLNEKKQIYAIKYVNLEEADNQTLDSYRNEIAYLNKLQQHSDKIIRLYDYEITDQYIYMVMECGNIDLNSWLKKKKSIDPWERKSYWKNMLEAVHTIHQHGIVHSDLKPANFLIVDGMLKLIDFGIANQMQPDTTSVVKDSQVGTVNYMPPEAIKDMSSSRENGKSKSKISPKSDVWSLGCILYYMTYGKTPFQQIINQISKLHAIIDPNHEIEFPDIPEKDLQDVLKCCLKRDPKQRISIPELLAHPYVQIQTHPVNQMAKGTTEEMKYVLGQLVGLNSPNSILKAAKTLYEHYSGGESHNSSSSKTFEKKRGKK
Conditions: at 0.1 µM.

Assay [5] deals with T3, Receptor-type tyrosine-protein kinase FLT3 (Homo sapiens), P36888 [D835Y].
T3 sequence (whole entry): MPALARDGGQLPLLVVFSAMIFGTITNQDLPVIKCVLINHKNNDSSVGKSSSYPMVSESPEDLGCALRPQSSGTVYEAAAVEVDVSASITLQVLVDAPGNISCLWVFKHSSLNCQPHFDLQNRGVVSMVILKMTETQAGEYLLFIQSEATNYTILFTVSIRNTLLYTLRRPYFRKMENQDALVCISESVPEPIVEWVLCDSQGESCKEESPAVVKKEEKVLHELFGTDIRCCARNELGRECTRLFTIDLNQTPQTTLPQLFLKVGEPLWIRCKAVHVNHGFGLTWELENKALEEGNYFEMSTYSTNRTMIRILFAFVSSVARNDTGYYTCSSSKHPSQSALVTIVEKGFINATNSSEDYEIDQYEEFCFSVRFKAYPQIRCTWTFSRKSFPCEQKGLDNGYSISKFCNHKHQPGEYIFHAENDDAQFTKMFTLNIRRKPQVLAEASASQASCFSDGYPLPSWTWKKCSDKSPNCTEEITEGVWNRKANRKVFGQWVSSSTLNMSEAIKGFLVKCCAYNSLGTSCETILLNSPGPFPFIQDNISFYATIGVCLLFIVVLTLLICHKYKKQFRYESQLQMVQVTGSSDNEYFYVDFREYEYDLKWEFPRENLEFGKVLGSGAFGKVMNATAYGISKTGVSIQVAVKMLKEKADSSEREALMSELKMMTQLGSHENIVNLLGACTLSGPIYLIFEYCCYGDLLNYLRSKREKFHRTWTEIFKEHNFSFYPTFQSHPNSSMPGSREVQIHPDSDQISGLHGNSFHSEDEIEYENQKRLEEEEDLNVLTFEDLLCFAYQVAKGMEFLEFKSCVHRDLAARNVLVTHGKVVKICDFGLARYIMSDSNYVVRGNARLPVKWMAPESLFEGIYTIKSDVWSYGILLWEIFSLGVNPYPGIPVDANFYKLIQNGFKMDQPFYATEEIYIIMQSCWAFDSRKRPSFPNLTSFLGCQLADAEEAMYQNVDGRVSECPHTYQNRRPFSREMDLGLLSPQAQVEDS
Conditions: at 1 µM.

Assay [6] deals with Vascular endothelial growth factor receptor 3 (Homo sapiens) (UniProt P35916). Conditions: at 0.1 µM.
Assay [7] has the same target. To be noted: at 1 µM.
The target in assay [8] is Macrophage colony-stimulating factor 1 receptor (Homo sapiens) (UniProt P07333). Conditions: at 0.1 µM.
Assay [9] has the same target. Conditions: at 1 µM.
Assay [10] addresses Tyrosine-protein kinase Fyn (Homo sapiens) (UniProt P06241). Conditions: at 0.1 µM.
The target is the same in assay [11]. To be noted: at 1 µM.
In assay [12] the target is Tyrosine-protein kinase HCK (Homo sapiens) (UniProt P08631). To be noted: at 0.1 µM.
For assay [13] the target is unchanged. To be noted: at 1 µM.
The target of assay [14] is Insulin-like growth factor 1 receptor (Homo sapiens) (UniProt P08069). To be noted: at 0.1 µM.
Assay [15] shares this target. Conditions: at 1 µM.
The target in assay [16] is Insulin receptor (Homo sapiens) (UniProt P06213). Conditions: at 0.1 µM.
Assay [17] has the same target. To be noted: at 1 µM.
For assay [18], the target named is Insulin receptor-related protein (Homo sapiens) (UniProt P14616). Conditions: at 0.1 µM.
Assay [19] shares this target. Conditions: at 1 µM.
For assay [20], the target named is T4, Tyrosine-protein kinase ITK/TSK (Homo sapiens) (UniProt Q08881).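 Also: mean percent inhibition of ITK from the GSK PKIS screen.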
T4 sequence (whole entry): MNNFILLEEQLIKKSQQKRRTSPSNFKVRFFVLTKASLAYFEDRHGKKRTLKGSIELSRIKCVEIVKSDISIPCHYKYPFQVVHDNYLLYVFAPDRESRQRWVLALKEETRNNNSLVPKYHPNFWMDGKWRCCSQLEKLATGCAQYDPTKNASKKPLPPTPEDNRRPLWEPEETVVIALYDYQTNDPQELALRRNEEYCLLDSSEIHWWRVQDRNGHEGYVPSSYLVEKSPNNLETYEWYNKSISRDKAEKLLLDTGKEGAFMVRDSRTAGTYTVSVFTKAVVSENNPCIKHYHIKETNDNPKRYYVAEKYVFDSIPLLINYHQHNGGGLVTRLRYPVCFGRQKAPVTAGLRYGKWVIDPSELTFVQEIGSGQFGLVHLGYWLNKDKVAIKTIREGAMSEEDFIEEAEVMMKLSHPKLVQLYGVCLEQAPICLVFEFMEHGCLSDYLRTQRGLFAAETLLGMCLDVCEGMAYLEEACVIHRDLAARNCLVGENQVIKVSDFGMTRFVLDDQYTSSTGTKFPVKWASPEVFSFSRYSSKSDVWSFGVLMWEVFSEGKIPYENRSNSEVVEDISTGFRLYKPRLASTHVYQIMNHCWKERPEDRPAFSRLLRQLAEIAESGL
To be noted: at 0.1 µM.

Sequence of Serine/threonine-protein kinase PLK1 (Homo sapiens) (P53350 whole entry): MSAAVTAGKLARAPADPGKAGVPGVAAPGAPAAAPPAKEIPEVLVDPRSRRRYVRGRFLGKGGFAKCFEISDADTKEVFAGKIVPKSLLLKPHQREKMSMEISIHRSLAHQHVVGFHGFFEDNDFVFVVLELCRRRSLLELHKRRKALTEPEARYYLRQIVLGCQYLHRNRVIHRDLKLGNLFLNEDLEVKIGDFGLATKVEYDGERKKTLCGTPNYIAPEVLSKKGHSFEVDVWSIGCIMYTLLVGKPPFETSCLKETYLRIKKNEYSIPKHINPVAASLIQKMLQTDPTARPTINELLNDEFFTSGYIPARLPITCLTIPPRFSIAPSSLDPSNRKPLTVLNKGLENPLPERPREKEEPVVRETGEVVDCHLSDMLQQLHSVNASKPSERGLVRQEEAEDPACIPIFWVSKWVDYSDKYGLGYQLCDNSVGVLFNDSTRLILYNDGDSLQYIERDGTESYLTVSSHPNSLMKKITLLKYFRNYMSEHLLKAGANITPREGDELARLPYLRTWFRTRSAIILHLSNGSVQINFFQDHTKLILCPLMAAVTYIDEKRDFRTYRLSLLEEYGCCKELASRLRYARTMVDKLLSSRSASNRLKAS
Sequence of Tyrosine-protein kinase HCK (Homo sapiens) (P08631 2-526 limits assumed): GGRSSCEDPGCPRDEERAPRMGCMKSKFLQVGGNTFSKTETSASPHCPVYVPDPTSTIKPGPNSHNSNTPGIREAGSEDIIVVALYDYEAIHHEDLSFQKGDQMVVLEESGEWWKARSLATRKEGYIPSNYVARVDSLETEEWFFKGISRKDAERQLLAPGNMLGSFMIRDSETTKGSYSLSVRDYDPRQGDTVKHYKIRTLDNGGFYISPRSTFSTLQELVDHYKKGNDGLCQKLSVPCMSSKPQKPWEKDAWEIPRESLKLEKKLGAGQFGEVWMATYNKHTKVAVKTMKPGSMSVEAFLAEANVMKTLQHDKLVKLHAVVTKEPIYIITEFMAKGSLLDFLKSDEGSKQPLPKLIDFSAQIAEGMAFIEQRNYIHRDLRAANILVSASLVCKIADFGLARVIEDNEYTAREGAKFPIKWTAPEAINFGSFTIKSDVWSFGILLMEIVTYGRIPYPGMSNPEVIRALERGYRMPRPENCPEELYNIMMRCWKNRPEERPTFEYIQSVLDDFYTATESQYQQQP
Sequence of Insulin receptor (Homo sapiens) (P06213 28-758 limits assumed): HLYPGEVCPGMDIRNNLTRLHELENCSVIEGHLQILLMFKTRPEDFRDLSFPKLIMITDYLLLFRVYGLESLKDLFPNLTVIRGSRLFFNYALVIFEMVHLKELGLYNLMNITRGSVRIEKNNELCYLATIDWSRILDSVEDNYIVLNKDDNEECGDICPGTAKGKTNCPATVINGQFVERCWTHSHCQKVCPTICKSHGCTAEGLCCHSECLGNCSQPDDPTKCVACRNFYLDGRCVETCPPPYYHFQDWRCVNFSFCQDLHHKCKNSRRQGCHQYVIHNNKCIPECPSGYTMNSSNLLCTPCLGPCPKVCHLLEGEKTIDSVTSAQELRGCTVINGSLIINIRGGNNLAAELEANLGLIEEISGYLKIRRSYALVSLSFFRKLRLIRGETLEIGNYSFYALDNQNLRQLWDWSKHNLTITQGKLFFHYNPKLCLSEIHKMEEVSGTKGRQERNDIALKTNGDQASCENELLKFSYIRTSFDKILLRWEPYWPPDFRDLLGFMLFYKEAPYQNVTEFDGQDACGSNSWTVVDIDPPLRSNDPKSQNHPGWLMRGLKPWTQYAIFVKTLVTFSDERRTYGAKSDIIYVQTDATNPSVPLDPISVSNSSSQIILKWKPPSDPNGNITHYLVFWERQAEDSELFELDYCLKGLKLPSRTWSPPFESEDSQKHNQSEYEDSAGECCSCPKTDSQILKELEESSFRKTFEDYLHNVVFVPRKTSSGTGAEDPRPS
Sequence of Insulin receptor (Homo sapiens) (P06213 763-1382 limits assumed): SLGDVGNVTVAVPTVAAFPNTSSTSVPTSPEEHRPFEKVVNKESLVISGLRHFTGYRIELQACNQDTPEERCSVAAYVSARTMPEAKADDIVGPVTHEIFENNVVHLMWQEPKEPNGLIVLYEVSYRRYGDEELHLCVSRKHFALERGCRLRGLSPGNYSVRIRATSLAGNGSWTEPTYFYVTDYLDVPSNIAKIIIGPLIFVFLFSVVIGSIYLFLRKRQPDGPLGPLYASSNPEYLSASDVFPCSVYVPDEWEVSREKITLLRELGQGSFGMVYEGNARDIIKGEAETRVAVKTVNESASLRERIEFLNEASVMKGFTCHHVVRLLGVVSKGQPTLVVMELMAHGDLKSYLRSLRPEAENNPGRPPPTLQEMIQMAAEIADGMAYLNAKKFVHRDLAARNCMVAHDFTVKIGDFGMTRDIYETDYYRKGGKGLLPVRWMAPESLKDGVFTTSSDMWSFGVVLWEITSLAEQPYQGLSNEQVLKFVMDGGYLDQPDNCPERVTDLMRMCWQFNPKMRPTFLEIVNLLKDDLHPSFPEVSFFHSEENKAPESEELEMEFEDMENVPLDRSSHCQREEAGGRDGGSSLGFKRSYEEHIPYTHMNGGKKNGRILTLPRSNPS
Sequence of Insulin receptor-related protein (Homo sapiens) (P14616 27-742 limits assumed): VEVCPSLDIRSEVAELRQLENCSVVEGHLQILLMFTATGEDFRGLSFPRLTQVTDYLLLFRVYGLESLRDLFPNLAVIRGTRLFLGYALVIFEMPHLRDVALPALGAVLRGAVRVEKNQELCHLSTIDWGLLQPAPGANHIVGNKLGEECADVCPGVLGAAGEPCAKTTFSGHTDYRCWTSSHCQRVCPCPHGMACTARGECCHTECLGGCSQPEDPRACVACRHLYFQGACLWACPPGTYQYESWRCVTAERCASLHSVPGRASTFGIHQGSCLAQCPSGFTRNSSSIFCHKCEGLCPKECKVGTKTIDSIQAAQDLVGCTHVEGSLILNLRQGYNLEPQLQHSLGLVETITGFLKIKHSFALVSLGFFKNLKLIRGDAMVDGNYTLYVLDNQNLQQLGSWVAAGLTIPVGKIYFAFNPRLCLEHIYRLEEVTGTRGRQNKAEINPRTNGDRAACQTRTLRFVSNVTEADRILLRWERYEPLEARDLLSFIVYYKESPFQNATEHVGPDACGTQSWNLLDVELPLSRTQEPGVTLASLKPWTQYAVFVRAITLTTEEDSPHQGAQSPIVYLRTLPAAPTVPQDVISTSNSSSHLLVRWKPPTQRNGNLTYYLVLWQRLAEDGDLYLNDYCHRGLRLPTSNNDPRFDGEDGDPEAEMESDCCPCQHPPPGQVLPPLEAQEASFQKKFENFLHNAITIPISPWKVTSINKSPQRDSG
Sequence of Insulin receptor-related protein (Homo sapiens) (P14616 747-1297 limits assumed): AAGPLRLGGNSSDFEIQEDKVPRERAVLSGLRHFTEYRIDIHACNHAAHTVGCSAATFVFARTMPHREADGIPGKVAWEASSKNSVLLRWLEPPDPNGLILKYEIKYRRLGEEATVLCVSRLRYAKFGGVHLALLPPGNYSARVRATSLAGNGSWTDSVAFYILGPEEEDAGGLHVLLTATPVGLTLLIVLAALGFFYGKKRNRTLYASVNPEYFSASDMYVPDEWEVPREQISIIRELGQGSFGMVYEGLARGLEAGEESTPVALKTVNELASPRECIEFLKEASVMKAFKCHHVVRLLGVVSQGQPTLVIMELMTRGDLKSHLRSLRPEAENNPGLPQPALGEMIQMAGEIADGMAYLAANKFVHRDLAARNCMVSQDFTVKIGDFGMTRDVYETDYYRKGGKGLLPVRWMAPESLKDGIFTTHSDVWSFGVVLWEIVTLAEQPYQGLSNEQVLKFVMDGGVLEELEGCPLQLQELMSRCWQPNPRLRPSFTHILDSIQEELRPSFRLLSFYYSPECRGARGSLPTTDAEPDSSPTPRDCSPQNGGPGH
Sequence of Tyrosine-protein kinase Fyn (Homo sapiens) (P06241 2-537 limits assumed): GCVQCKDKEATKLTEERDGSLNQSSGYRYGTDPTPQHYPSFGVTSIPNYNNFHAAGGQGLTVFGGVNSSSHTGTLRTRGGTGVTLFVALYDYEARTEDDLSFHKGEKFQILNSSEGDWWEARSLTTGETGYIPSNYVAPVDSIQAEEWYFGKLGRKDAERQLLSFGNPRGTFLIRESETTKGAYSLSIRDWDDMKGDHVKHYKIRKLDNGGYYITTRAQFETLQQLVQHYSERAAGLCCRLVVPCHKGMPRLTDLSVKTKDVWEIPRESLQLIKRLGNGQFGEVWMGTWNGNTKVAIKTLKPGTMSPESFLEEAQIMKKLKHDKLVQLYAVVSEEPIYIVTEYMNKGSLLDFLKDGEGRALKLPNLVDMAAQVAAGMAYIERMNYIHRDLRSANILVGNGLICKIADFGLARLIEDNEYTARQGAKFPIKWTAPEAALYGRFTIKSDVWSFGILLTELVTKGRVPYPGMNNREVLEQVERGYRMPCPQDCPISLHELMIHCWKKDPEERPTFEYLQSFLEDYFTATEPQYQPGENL

On to `O=S(=O)(CCOCc1ccc(-c2ccc3ncnc(Nc4ccc(OCc5cccc(F)c5)c(Cl)c4)c3c2)o1)c1ccccc1`, for which the inhibition in assay [1] was 0.79%; in assay [2], 2.52%; in [3] it was 2.68%; in assay [4] it was 6.45%; in [5], -7.19%; in assay [6], 5.04%. The inhibition in assay [7] was 14%; in [8], -1.86%; in [9] it was 7.49%; in assay [10], 2.16%; in [11], 0.6%; in assay [12], 3.81%. Moreover, the inhibition in assay [13] was 6.35%; in assay [14] it was 13%; in assay [15], 8.7%; in [16] it was 1.87%; in assay [17] it was 3.13%; in [18], -2.12%. Moreover, the inhibition was 0.31% in assay [19] and -0.7% in [20].

For the compound `CCS(=O)(=O)c1ccc(OC)c(Nc2nccc(N(C)c3ccc4c(C)n[nH]c4c3)n2)c1`, the inhibition was 6.15% in assay [1]; 4.22% in [2]; 8.94% in assay [3]; 10.8% in [4]; -5.27% in assay [5]; 94.8% in [6]. The inhibition was 104% in assay [7]; 5.72% in assay [8]; 32.2% in assay [9]; 39% in [10]; 65% in assay [11]; 39.5% in assay [12]. In addition, the inhibition in assay [13] turned out to be 72.1%; in assay [14], 12.5%; in [15], 12.5%; in assay [16], 3.36%; in assay [17] it was 4.35%; in assay [18], 1.12%. In addition, the inhibition amounted to 4.55% in assay [19] and 0.31% in [20].

`CCn1c(-c2nonc2N)nc2c(C#CC(C)(C)O)nc(OCCNC)cc21`: the inhibition in assay [1] is 7.49%; in assay [2], 6.83%; in [3], 8.02%; in assay [4], 7.19%; in assay [5], -0.49%; in [6], 1.76%. Also, the inhibition in [7] was 11.6%; in assay [8] it was -0.38%; in [9] it was 3.67%; in assay [10] it was 1.14%; in assay [11], 4.65%; in assay [12], 5.42%. The inhibition in assay [13] is 8.69%; in [14] it was 5.39%; in [15], 3.53%; in assay [16] it was 6.39%; in assay [17], 5.58%; in assay [18], 0.83%. Further, the values for the inhibition in assay [19] and in assay [20] were 1.9% and 0.63%, respectively.

`[O-][S+]1CCN(Cc2ccc(-c3ccc4ncnc(Nc5ccc(OCc6ccccc6)c(Cl)c5)c4c3)o2)CC1`: the inhibition in assay [1] is 3.24%; in assay [2], 3.9%; in assay [3] it was 2.79%; in assay [4], 8.87%; in assay [5], -1.91%; in assay [6], 7.2%. For the same compound, the inhibition in assay [7] is 11.7%; in assay [8], -0.34%; in assay [9], 0.13%; in assay [10] it was 2.58%; in assay [11], 4.61%; in [12], 2.6%. Besides, the inhibition was 3.96% in [13]; 14.4% in assay [14]; 10.7% in assay [15]; 2% in [16]; 3.55% in assay [17]; -1.65% in assay [18]. In addition, the inhibition in [19] was determined as 0.75%; in assay [20] it was 0.08%.

On to `CN(C)C(=O)O[C@@H]1CN[C@@H](C#Cc2cc3ncnc(Nc4ccc(OCc5cccc(F)c5)c(Cl)c4)c3s2)C1`, for which the inhibition in assay [1] was 5.37%; in assay [2], 4.55%; in assay [3] it was 3.19%; in assay [4] it was 1.31%; in assay [5], -2.2%; in assay [6], -0.2%. Moreover, the inhibition was 0.49% in [7]; -1.87% in [8]; 2.32% in assay [9]; 1.01% in [10]; 3.53% in [11]; 1.53% in assay [12]. For the same compound, the inhibition is 4.13% in [13]; -0.74% in [14]; 0% in assay [15]; 0.78% in assay [16]; 1.75% in assay [17]; -1.28% in [18]. Also, the inhibition was 0.29% in assay [19] and 0.62% in assay [20].

For `Nc1nccc(C#Cc2cncnc2Nc2ccc(OCc3cccc(F)c3)c(Cl)c2)n1`, the inhibition was 1.53% in [1]; 3.36% in [2]; 3.68% in assay [3]; 5.31% in [4]; 7.19% in [5]; 3.89% in [6]. The inhibition in [7] is 0.33%; in assay [8], 2.3%; in assay [9], 5.18%; in [10], -0.31%; in assay [11], 2.19%; in assay [12], 5.32%. Further, the inhibition was 10.2% in [13]; 3.97% in [14]; 4.12% in assay [15]; 3.13% in assay [16]; 4.44% in [17]; 8.14% in [18]. For the same compound, the inhibition amounted to 1.12% in assay [19] and 1.89% in assay [20].
